From PubChem BioAssay
Active and inactive are the calls of the source. Cut-off read from the data, not from the text of the source, unless noted: active = inhibition above about 30%; inactive = the rest. Square brackets hold non-standard residues; d marks the D form. Peptide text beside a SMILES is read from it. NMeY = CN[C@@H](Cc1ccc(O)cc1)C(=O)O; NMeF = CN[C@@H](Cc1ccccc1)C(=O)O; 2Abz = Nc1ccccc1C(=O)O

What was measured:
[1] = molecular target: Nuclear receptor coactivator 3 (Homo sapiens) (UniProt Q9Y6Q9); assay: SRC3 coactivator transcriptional activity inhibitors, confirmation, cell-based, luminescence, quadruplicate (AID 588792;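 active = mean inhibition over 43.08%, the solvent-only control mean plus 3 SD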;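 note: 0% = DMSO treated cells and 100% = gossypol at 36 µM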); conditions: HEK293 GAL4-SRC3 luciferase reporter, at 3.6 µM, hits give high values
Sequence of Nuclear receptor coactivator 3 (Homo sapiens) (Q9Y6Q9 whole entry, looked up, the tested form may be a part): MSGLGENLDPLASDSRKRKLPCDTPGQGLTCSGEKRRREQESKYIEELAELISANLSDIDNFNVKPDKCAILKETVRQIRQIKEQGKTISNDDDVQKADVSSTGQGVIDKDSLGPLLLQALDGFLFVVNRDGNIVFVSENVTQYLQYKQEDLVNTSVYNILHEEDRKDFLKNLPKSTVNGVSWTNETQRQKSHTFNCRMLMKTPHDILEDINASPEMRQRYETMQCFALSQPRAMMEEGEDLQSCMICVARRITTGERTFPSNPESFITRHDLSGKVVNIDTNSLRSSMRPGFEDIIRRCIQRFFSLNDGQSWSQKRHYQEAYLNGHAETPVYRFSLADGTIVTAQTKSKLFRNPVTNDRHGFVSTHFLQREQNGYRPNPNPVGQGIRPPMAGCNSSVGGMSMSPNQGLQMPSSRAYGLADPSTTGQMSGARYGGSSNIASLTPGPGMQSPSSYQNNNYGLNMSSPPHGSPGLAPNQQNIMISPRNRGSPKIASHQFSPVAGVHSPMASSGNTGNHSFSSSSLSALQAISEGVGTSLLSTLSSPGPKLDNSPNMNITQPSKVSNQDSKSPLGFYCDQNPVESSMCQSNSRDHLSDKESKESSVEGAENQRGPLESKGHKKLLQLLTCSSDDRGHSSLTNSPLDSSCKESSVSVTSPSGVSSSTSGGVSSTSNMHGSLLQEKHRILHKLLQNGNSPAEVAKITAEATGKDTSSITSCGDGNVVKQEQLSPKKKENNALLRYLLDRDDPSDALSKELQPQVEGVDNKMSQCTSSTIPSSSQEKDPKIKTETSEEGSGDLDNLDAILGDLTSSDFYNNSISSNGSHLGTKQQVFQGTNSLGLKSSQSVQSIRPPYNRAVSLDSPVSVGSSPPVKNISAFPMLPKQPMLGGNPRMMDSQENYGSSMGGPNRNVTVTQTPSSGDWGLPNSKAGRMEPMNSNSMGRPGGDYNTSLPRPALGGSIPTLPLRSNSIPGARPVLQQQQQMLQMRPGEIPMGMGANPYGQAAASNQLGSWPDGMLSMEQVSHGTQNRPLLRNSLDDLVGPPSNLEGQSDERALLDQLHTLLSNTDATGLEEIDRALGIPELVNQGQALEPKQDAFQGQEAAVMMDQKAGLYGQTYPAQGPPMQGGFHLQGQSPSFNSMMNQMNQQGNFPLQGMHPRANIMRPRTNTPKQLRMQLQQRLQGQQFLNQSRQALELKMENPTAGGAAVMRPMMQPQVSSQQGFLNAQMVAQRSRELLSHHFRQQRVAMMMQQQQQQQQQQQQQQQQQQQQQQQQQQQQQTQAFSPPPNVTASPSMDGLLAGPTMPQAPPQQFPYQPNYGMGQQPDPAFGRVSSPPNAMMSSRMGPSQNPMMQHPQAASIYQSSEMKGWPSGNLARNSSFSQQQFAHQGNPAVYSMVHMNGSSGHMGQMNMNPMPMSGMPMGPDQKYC

[2] = system: transactivating tegument protein VP16 (Human herpesvirus 1), Gal4-VP16 luciferase reporter; assay: VP16 transactivation inhibitors, counter-screen for SRC3 inhibitor project, cell-based, luminescence, high throughput (AID 588794); conditions: mammalian cells, VP16-driven luciferase reporter luminescence; at 3.6 µM; hits give high values

| SMILES | inhibition [1] | inhibition [2] |
| --- | --- | --- |
| Cc1ccc(-c2c[n+](Cc3ccc(Cl)c(Cl)c3)c3n2CCC3)cc1 | 17.6% (inactive) | 25.3% (inactive) |
| O=C(Cc1ccccc1)NNC(=O)Nc1cccc(Cl)c1 | 10.6% (inactive) | -0.2% (inactive) |
| COc1ccc(/C(C)=N/NC(=O)c2cccc(S(=O)(=O)N3CCCC3)c2)c(O)c1 | 67.9% (active) | 63.5% (active) |
| CCCN1CCN(C2CCCCC2NS(=O)(=O)c2ccccc2)CC1 (stereo not given) | -7.15% (inactive) | -2.22% (inactive) |
| Cc1cc(NC2CCCCC2)nc(NCc2ccccc2)n1 | 18.8% (inactive) | 28.1% (inactive) |
| COc1cc(C(=O)Nc2nc(-c3cccs3)cs2)cc(OC)c1OC | -9.35% (inactive) | -21.8% (inactive) |
| COc1cc(OC)cc(-c2nn[nH]n2)c1 | -10.5% (inactive) | -1.27% (inactive) |
| c1ccc(Oc2cccc(Oc3ccccc3)n2)cc1 | 5.37% (inactive) | 1.72% (inactive) |
| Clc1ccc(C[n+]2cc(-c3ccccc3)n3c2CCCCC3)c(Cl)c1 | 22.4% (inactive) | 46.7% (active) |
| CCC1C(=O)NCCN1C(=O)c1ccc2nc(Cc3ccc(OC)cc3)oc2c1 (stereo not given) | -2.02% (inactive) | -0.9% (inactive) |
| O=C(Nc1ccccc1C(=O)Nc1nnc(C(F)(F)F)s1)c1ccccc1Cl | 12.3% (inactive) | 11% (inactive) |
| CC(C)C[C@@H]1NC(=O)[C@H](Cc2ccccc2)N(C)C(=O)[C@H](C)NC(=O)c2ccccc2NC(=O)[C@H](Cc2ccc(O)cc2)N(C)C1=O (cyclo([2Abz]A[NMeF]L[NMeY])) | 18.1% (inactive) | 17.5% (inactive) |
| Nc1ccccc1SCC(=O)Nc1nc(-c2ccccc2)cs1 | 25% (inactive) | 48.4% (active) |
| COCCNC(=O)c1cc(-c2ccccn2)nc2ccc(S(=O)(=O)N3CCC(C)CC3)cc12 | 30.4% (inactive) | 0.64% (inactive) |
| O=C(NN=Cc1cccc(O)c1O)c1ccccc1 | 23.7% (inactive) | 21.5% (inactive) |
